Rows were chosen to be rich in hits. Some 7.3% of all compounds tested hit in one or more screens of this group.
p53 reactivator – qHTS assay for re-activators of p53 using a Luc reporter; H1299 p53-A138V BP100-luciferase reporter, luminescence, 24 h; Potency, µM (top dose mostly 92.2 µM), hits mostly activators; 320,000 compounds, 0.063% hits; further: nearly all actives have a fitted effect of over 45% in size
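p53-null H1299 cells stably carrying temperature-sensitive p53-A138V and a BP100-luciferase reporter were pinned with compounds (4-point, 1:5 series) and held 24 hrs at 37 deg C. Luminescence was read 10 min after detection reagent.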
NPC1 promoter act – qHTS Assay for NPC1 Promoter Activators; AID 485313, 2010; 320,000 compounds, 2.4% hits; Potency, µM (titrated, usually from 9.22 µM), most hits filed as activators; Huh7 NPC1 promoter luciferase reporter, 24 h; further: nearly all actives have a fitted effect of over 60% in size
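Readout is luciferase luminescence, reflecting NPC1 promoter activation in stably transfected Huh7 cells after 24 h compound exposure at 37 °C in reduced-serum medium with 10% FBS.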
FLuc modulator – qHTS profiling assay for firefly luciferase inhibitor/activator using purifed enzyme and Km concentrations of substrates (counterscreen for miR-21 project); purified FLuc, Km substrates, luminescence inhibition; 360,000 compounds, 6.9% hits; AID 588342, 2011; Luciferin 4-monooxygenase (Photinus pyralis), P08659; Potency, µM (series often up to 57.5 µM), usual class: inhibitors; further: nearly all actives have a fitted effect of over 55% in size
Target sequence (P08659 whole entry, looked up): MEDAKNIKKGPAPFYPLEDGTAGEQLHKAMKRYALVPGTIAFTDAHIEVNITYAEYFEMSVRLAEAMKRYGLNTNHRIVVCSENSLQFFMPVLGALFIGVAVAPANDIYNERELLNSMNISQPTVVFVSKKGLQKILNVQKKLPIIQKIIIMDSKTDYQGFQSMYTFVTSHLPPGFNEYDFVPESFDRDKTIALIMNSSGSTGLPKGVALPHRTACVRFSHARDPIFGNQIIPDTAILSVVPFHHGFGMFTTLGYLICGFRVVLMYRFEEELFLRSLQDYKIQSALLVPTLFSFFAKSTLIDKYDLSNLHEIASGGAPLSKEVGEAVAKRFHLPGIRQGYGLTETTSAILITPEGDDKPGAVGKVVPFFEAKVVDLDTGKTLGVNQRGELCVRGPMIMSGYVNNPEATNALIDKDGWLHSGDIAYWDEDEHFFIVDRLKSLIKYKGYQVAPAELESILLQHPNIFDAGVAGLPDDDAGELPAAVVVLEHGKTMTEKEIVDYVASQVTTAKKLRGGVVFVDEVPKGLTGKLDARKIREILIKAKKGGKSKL
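Biochemical qHTS of compounds, final roughly 60 µM downward over six points, against 10 nM purified firefly luciferase using Km concentrations of substrates (10 uM D-luciferin, 10 uM ATP) in Tris acetate pH 7.5 buffer; luminescence output.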
Rab9 promoter act – qHTS Assay for Rab9 Promoter Activators | Huh7 Rab9 promoter-luciferase reporter, luminescence, 24 h | Potency, µM (top dose mostly 9.22 µM), hits mostly activators | 320,000 compounds, 2.8% hits | AID 485297, 2010; further: nearly all actives have a fitted effect of over 60% in size
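Promoter activation is measured as luciferase luminescence in Huh7 cells stably transfected with a Rab9 promoter–luciferase construct, following 24 h compound exposure at 37 °C and 10 min reagent incubation at ambient temperature.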
SMN2 splice up – qHTS Assay for Enhancers of SMN2 Splice Variant Expression; HEK293 SMN2-luciferase splicing reporter, luminescence, 30-36 h; Potency, µM (doses to about 46.1 µM), hits mostly activators; 210,000 compounds, 2.8% hits; further: nearly all actives have a fitted effect of over 55% in size
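HEK293 cells carry an SMN2 […]–luciferase reporter in which exon 7 inclusion puts luciferase in frame. Cells were plated 10-12 h before compound addition, then incubated 30-36 h at 37C. ONE-Glo luminescence was read; sodium butyrate at 4.5 mM final served as control.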
ELG1 genotoxic – qHTS screen for small molecules that induce genotoxicity in human embryonic kidney (HEK293T) cells expressing luciferase-tagged ELG1; 330,000 compounds, 1.3% hits; Potency, µM (top dose mostly 46 µM), usual class: activators; HEK293T ELG1-luciferase reporter, luminescence, 16 h; AID 504466, 2011; further: nearly all actives have a fitted effect of over 60% in size
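Quantitative HTS format in 1536-well plates. HEK293T ELG1-luciferase reporter cells receive test compound and are incubated 16 hr at 37 °C, 5% CO2; ONE-Glo added, 30 min room temperature, then luminescence read.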
Hits are given with their value; - = inactive; ? = inconclusive; . = no result given; [ ] = dose if it differs, or a comment. The call rests on the fitted dose curve; in most records, active means well fitted curve in the direction sought with a large enough effect; inconclusive means small, poorly fitted or top-dose-only effect, or another doubt; inactive means no such curve, though single readings can be large; an effect the other way counts as inactive or inconclusive.

SMILES	p53 reactivator	NPC1 promoter act	FLuc modulator	Rab9 promoter act	SMN2 splice up	ELG1 genotoxic
Cc1cc(=O)n2[nH]c(-c3ccc(F)cc3)cc2n1	?	?	17µM	?	-	?
Cc1ccc(N=Cc2ccc(N(C)C)cc2)cc1C	-	-	0.95µM	-	-	-
COc1ccc(Cc2nc3ccc(C(=O)NCC(C)(C)OC)cc3o2)cc1	-	3.55µM	19µM	3.55µM	.	?
CCc1nc2ccccc2n1CCCCOc1ccc(Cl)cc1	.	.	?	.	-	.
Cc1nn2c(=O)cc(COC(=O)c3ccccc3NC(=O)C(C)C)nc2s1	.	.	-	.	.	.
COC(=O)C1=C(C(=O)OC)[C@@H]2N(Cc3ccccc3)c3ccccc3[C@@]23C[C@@H](C(=O)OC)N(S(=O)(=O)c2cccs2)C3=N1	.	.	.	.	-[9.22 µM]	.
COc1cccc(C(=O)Oc2ccc3ccc(=O)oc3c2)c1	-	-	5.4µM	-	.	-
CCN(CC)CCCCn1c(-c2ccccc2)nc2c(N(CCOC)CCOC)nc(C)nc21	.	.	.	.	-	.
COc1ccc(-n2c(C)cc(C(=O)NC3CCCCC3)c2C)cc1	?	?	13.5µM	3.55µM	?	-
CCS(=O)(=O)c1nc(S(=O)(=O)c2ccc(C)cc2)c(NCCCOC)s1	.	.	-	.	-	.
COc1ccc(-c2nnn(CC(=O)OC3CCCCC3)n2)cc1OC	-	-	-	-	.	-
CC1CCN(CC2CCN(C(=O)Nc3ccc(Br)cc3F)CC2)CC1	.	.	-	.	.	.
CCOC(=O)NC(=O)CSc1nnnn1-c1ccc(Cl)cc1	-	-	-	-	-	-
CCCOC(=O)Nc1nc2ccccc2o1	-	2.2µM	13µM	2.5µM	?	?
COC(=O)CCC(=O)NC(=S)Nc1ccc(S(=O)(=O)Nc2cc(C)on2)cc1	-	-	-	-	.	-
CCCCc1ccc(Nc2ncccc2C#N)cc1	?	?	9.5µM	2.8µM	?	?
CCN(CC)C(=O)CCCOc1ccc(Cl)cc1Cl	?	3.16µM	?	?	-	-
Cc1cc(C(=O)COC(=O)c2csc3c2CCCC3)c(C)n1C	-	-	12µM	-	-	-
COCCNC(=O)c1ccccc1NC(=O)c1nsc2ccccc12	.	.	19µM	.	.	.
O=C(Nc1ccccc1)Nc1nc(-c2ccccc2)cs1	-	-	?	-	.	-
CCc1ccccc1NC1=NCC(=O)N1Cc1ccc(OC)cc1	-	-	-	-	.	-
CC1(C)Cc2nc3sc4c(NCCO)ncnc4c3cc2CS1	-	-	19µM	?	.	-
Cc1ccc(C2=NNC(C(O)C(O)C(O)C(C)O)S2)cc1 (stereo unspecified)	-	-	24µM	-	-	?
COc1cc(/C=N/O)ccc1OCc1ccccc1Cl	-	3.2µM	6.7µM	1.6µM	11µM	16µM
O=C(O)c1cccnc1Nc1ccc(Cl)cc1	-	-	16.9µM	?	10µM	-
SMILES	p53 reactivator	NPC1 promoter act	FLuc modulator	Rab9 promoter act	SMN2 splice up	ELG1 genotoxic
CN(C)/C=N/C(=S)Nc1ccc(Br)cc1F	?	?	19µM	4µM	-	-
CN(N=Nc1cccc([N+](=O)[O-])c1)c1ccccc1	?	?	9.5µM	?	.	?
CCc1cccc(C)c1NC(=O)CN1CCCN(Cc2ccccc2Cl)S1(=O)=O	.	.	-	.	.	.
CCOC(=O)c1ccc(NC(=O)c2cccc3c(=O)c4c([nH]c23)CCCC4)cc1	.	.	-	.	.	.
COc1ccc(/C=C2\S/C(=N/S(=O)(=O)c3cccs3)NC2=O)cc1	-	-	19µM	-	-	-
c1ccc(Sc2ncnc3c2oc2ccccc23)cc1	-	?	8.5µM	?	?	?
Cc1ccc(Cl)cc1NC(=O)Nc1cccc(OCc2cc(=O)n3ccccc3n2)c1	.	.	-	.	.	.
COc1ccc(/C=C2\SC(=N)N(c3nccs3)C2=O)cc1OC	?	-	2.1µM	-	-	?
CCCCN(c1ccccc1)c1ncnc2c1cnn2-c1ccc(Cl)cc1	.	.	13.5µM	.	.	.
Cn1c2ccccc2c(=O)c2ccc(-c3ccc4c(c3)OCO4)cc21	?	1.3µM	3µM	1.1µM	.	?
Cc1cc(NC(=O)c2c(F)cccc2Cl)no1	-	-	-	-	-	-
CCc1cccc(C)c1NC(=O)c1cc2ccccc2o1	.	.	-	.	-	.
O=[N+]([O-])c1ccccc1Nc1nc(-c2cccnc2)cs1	.	?	10.7µM	-	.	?
Cc1cc(/C=C2\SC(N)=NC2=O)c(C)n1-c1ccccc1	?	1.4µM	0.38µM	2.8µM	13µM	7.3µM
COc1ccc2occ(C(=O)c3ccc(N)cc3)c2c1	-	1.41µM	6.01µM	0.631µM	.	?
CCC(=O)NCCc1c[nH]c2ccccc12	.	.	-	.	-	.
COC(=O)c1cccc(-c2noc(-c3ccccc3F)n2)c1	?	?	1.69µM	0.282µM	.	?
CCCCn1c(N)c(N(CCOC)C(=O)CN2C(=O)C3CCCCC3C2=O)c(=O)[nH]c1=O (stereo unspecified)	?	-	-	-	.	-
CC(C)Oc1ccc(N2CC(C(=O)Nc3ccccc3C(=O)NC3CC3)CC2=O)cc1 (stereo unspecified)	-	-	-	-	.	-
CNC(=O)[C@H](C)/C=C/C(NC(=O)OCc1ccccc1)c1ccc(C(=O)OC)cc1 (stereo partly specified)	.	.	.	.	-	.
CCOc1ccc(S(=O)(=O)N(C)c2ccc(OCC(=O)N3CCOCC3)cc2)cc1	-	-	-	-	-	-
CNC1C(O)[C@@H]2OC(O[C@@H]3C(O)C(O)C(N)C[C@H]3N)C(N)C[C@H]2O[C@H]1O[C@@H]1OC(CO)C(N)C(O)C1O (stereo partly specified)	.	.	.	.	-	.
Cc1ccccc1-c1nc(Cc2ccc(Cl)cc2)no1	-	-	?	-	-	23.1µM
CN(C)c1ccc(/C=N/NC(=O)CCCO)cc1	-	-	-	-	-	-
Nc1ccccc1SCC(=O)Nc1nccs1	-	-	-	-	.	-
CCc1ccccc1NC(=O)c1cnn2c(C(F)(F)F)cc(-c3ccc(OC)c(OC)c3)nc12	.	.	-	.	-	.
N#C/C(=C\c1cccc(Cl)c1)C(=O)c1ccccc1	-	-	?	-	.	-

Bioassay records deposited in PubChem BioAssay by National Center for Advancing Translational Sciences (NCATS).
